Data taken from PubChem BioAssay AID493170 (National Center for Advancing Translational Sciences (NCATS), 2011).
Inconclusive results are not listed. A call without a number means that no potency is given here. Calls of active or inactive are those of the source. Calls follow the shape of the dose curve; as a rule, active = well fitted inhibition curve with a large enough effect; inconclusive = small, poorly fitted or top-dose-only effect, or effect the other way; inactive = flat fitted curve, though single readings scatter.

These compounds were tested against Ubiquitin carboxyl-terminal hydrolase 2 (Homo sapiens) (UniProt O75604) (assay: Ub-rhodamine 110 based assay for inhibitors Ubiquitin-specific Protease USP2a). Conditions: USP2a Ub-rhodamine110 cleavage, fluorescence; series mostly up to 38.3 µM.
Ubiquitin carboxyl-terminal hydrolase 2 (Homo sapiens), sequence (O75604 whole entry, looked up): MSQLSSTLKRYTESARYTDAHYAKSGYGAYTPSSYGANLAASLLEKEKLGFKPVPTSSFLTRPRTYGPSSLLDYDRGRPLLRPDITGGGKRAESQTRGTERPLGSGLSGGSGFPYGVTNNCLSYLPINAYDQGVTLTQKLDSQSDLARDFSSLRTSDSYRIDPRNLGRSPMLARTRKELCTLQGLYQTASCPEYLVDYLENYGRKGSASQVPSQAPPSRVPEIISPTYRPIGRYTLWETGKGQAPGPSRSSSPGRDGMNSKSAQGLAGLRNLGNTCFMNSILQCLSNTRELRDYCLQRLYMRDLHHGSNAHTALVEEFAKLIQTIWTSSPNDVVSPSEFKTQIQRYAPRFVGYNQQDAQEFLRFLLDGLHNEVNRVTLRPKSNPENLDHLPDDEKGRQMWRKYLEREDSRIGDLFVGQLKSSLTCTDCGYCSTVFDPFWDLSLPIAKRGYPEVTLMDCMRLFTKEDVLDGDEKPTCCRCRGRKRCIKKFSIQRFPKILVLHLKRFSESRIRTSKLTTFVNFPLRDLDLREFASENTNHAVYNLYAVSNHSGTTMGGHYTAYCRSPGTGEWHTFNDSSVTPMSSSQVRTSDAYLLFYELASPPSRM
From the text: NIH Molecular Libraries Probe Centers Network [MLPCN] NIH Chemical Genomics Center [NCGC] MLPCN Grant: XO1-MH079852-01 PI Name: Nicholson, Ben. Progenra Inc, Malvern, PA NCGC Assay Overview: Homeostasis of cellular proteins is maintained through a combination of synthesis and degradation. The pathway that accounts for the majority of protein degradation is the ubiquitin-proteasomal pathway. Ubiquitin (Ub) is highly conserved in all cells and the generation of a multi-Ub chain typically targets proteins for degradation by the proteasome. However, ubiquitination is highly reversible and dynamic. Deubiquitination, the reverse process, is catalyzed through the action of enzymes referred to as isopeptidases or deubiquitinating enzymes (DUBs). This group of enzymes is collectively responsible for maintaining adequate pools of free ubiquitin and regulating the ubiquitination status of cellular proteins. The class of DUBs referred to as the ubiquitin-specific proteases (USP) family functions endoproteolytically to cleave Ub chains from a wide range of protein substrates. USP2a deubiquitinates fatty acid synthase (FASN) which has recently been identified as an emerging oncology target. To identify inhibitors of USP2a a cell-free assay was employed. This assay measures cleavage of a profluorescent substrate (Ub-Rhodamine 110; Boston Biochem Cat#: U-555) by USP2a. The assay gives a fluorescent read-out at excitation/emission wavelengths of 485/531. The USP2a enzyme was provided by Progenra, Inc. licensed for sale by LifeSensors, Inc.
NCGC Assay Protocol: The assay buffer, prepared fresh at the day of the assay, contains 20mM Tris-HCl pH 8.0, 2mM CaCl2, 2mM beta-Mercaptoethanol, 0.05% CHAPS. 3uL of 10 nM (5 nM final) USP2a, was dispensed into a medium-binding black solid Kalypsys 1,536 well plate using the Kalypsys dispenser. The assay plate was then pinned with 23nL compounds in DMSO with a Kalypsys pintool in columns 5-48 (0.3% final DMSO concentration). The negative control was buffer/DMSO only in column 3. The assay plate is incubated at RT for 30min. Subsequently, 3uL of 300 nM Ub-Rhod110 (150 nM final) was dispensed into the plate using a Kalypsys dispenser. Plates were read after every minute for 7 min on a ViewLux (Perkin Elmer) plate reader using the following wavelengths: Ex 485nm /Em 531nm. Data were normalized to the AC100 inhibition (buffer alone). Concentration-response curves were fitted to the normalized data and the concentration-response curves were then classified based on curve quality (r2), response magnitude and degree of measured activity. The time zero reading was used to flag fluorescence artifacts.
Also: nearly all actives have a fitted effect of over 50% in size.
Potency is read from the fitted curve at half-maximal effect.

Compound | Potency
O=C1NC(=O)[C@]2(Cc3ccccc3N3CCN(c4ccccc4)CC32)C(=O)N1Cc1ccccc1 (stereo partly specified) | 6.31 µM (active)
FC(F)(F)c1ccc2c(c1)N(CCCN1CCN(CCCl)CC1)c1ccccc1S2 | inactive
O=c1[nH]c(=O)n(Cc2ccc(F)cc2)c(O)c1C=NCCCn1ccnc1 | inactive
COc1ccc(NC(=O)c2c(C)nn(Cc3ccccc3Cl)c2Cl)cc1Cl | inactive
Nc1ccc(S(=O)(=O)N2CCCCC2c2cccnc2)cc1 (stereo unspecified) | inactive
O=C(COc1ccc(S(=O)(=O)N2CCOCC2)cc1)N1CCN(Cc2ccc3c(c2)OCO3)CC1 | inactive
CCCC1=C(C(=O)OCC)C2(C(=O)Nc3ccc(C)cc32)C(C#N)=C(N)O1 (stereo unspecified) | inactive
Clc1ccc(C(c2ccc(Cl)cc2)n2cc[n+](CC(OCc3ccc(Cl)cc3Cl)c3ccc(Cl)cc3Cl)c2)cc1 (stereo unspecified) | 10 µM (active)
COc1ccc(S(=O)(=O)Cc2ccc(C(=O)N3CCC4(CC3)OCCO4)o2)cc1 | inactive
O=C(O)c1cccc2c1NC(C(=O)O)C1CC(Sc3ccccc3[N+](=O)[O-])C(Cl)C21 (stereo unspecified) | 5.01 µM (active)
CC(=Nc1ccc2c(c1)CCC2)c1c(O)n(C)c(=O)n(C)c1=O | inactive
Cc1nn(Cc2ccc(Cl)cc2Cl)c(Cl)c1C(=O)Nc1ccc(OC(F)F)cc1 | inactive
OC(c1ccncc1)(c1ccc(F)cc1)c1ccc(F)cc1 | inactive
CCCCn1c(=O)c(C(=O)Nc2ccccc2S(N)(=O)=O)c(O)c2ccccc21 | 10 µM (active)
CC1Oc2cc3c(-c4c(O)cc(O)c5c(O)c6c(cc45)OC(C)C(C)C6=O)c(O)cc(O)c3c(O)c2C(=O)C1C (stereo unspecified) | 2 µM (active)
CC(C)N1C(=O)/C(=C/C=C/c2ccco2)C(=O)N(Cc2ccco2)C1=O | 12.6 µM (active)
